Where “and” joins values, the source holds several entries; their conditions need not be identical. Equal entries are not always repeated. Inconclusive results are not listed. Some compounds were tested as several samples or in several runs, with calls that do not always agree. Calls of active or inactive are those of the source. Unless noted, calls come from the whole dose curve.
Tests used:
[1] = Nuclear factor erythroid 2-related factor 2/antioxidant responsive element (Nrf2/ARE) small molecule agonists: qHTS cell viability counter screen in human keratinocytes (AID 1919968; active = well fitted curve in the direction sought with a large enough effect in the repeat runs; an effect the other way counts as inactive or inconclusive; note: nearly all actives have a fitted effect of over 55% in size; note: potency is the fitted concentration of half-maximal effect)
How it was run: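 Seed 1,500 KeratinoSens cells per well, then incubate 5 h at 37 C/5% CO2. Add compounds in DMSO and incubate 23 h. Add CellTiter-Fluor, wait 1 h and read fluorescence.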

[2] = Nuclear factor erythroid 2-related factor 2/antioxidant responsive element (Nrf2/ARE) small molecule agonists: luciferase reporter gene qHTS assay in human keratinocytes (AID 1919969); note: nearly all actives have a fitted effect of over 35% in size; note: potency is the fitted concentration of half-maximal effect
[3] = target: Gonadotropin-releasing hormone receptor (Homo sapiens) (UniProt P30968); experiment: Human gonadotropin-releasing hormone receptor (GnRHR) small molecule agonists, calcium flux assay in GnRHR-HEK293 cells (AID 1920063); note: nearly all actives have a fitted effect of over 35% in size
Sequence of Gonadotropin-releasing hormone receptor (Homo sapiens) (P30968 whole entry, looked up): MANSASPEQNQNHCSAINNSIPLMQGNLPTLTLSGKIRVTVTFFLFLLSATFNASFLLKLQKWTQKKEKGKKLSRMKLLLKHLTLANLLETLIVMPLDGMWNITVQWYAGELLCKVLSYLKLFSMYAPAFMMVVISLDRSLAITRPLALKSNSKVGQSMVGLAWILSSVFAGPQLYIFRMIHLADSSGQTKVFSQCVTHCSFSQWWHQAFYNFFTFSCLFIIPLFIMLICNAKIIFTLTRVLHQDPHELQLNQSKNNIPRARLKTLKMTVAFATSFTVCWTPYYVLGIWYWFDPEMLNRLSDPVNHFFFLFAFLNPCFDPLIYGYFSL
How it was run: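 Cells: HEK293 stably expressing human GnRHR. Steps: overnight (18 h) culture, 1 h calcium dye loading at 37 C, compound addition, kinetic fluorescence read at 480/540 nm. Each compound tested at 15 concentrations in triplicate.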

[4] = target: KiSS-1 receptor (Homo sapiens) (UniProt Q969F8); experiment: Human kisspeptin (KISS1R) small molecule agonists, calcium flux assay in KISS1R-HEK293 cells (AID 1920064; active = well fitted curve in the direction sought with a large enough effect in the repeat runs; an effect the other way counts as inactive or inconclusive)
Sequence of KiSS-1 receptor (Homo sapiens) (Q969F8 whole entry, looked up): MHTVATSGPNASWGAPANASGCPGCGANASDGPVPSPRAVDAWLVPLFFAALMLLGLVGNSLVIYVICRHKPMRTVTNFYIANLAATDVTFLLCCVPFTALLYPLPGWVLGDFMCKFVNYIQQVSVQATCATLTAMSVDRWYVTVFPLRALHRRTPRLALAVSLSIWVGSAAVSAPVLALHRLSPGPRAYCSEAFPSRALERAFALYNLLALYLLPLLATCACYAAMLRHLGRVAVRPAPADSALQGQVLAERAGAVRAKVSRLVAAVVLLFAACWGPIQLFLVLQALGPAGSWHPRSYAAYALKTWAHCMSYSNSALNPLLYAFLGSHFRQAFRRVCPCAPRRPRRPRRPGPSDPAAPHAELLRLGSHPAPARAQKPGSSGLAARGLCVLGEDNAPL
How it was run: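 Cells plated and incubated 18 h; dye added, 1 h at 37 C; compounds in DMSO pinned in; signal read at 480/540 nm every second for 3 min. Each compound tested at 15 concentrations in triplicate.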

[5] = G protein-coupled receptor (GPCR) small molecule agonists, calcium flux assay: HEK293 wild type cell line counter screen (AID 1920065)
How it was run: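 Counter-screen of the Tox21 10K library for non-specific calcium release: dye-loaded cells received compounds in DMSO and were monitored by kinetic fluorescence (480/540 nm, 3 min). Fifteen concentrations, run in triplicate.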

[6] = p53 small molecule agonists, cell-based qHTS assay with human liver microsomes (AID 1963577);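 note: p53 response element beta-lactamase reporter cells with liver microsomes plus NADPH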
How it was run: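 HLM-supplemented p53RE-bla reporter assay: 16 h compound exposure at 37 C, microsomes and NADPH each 0.5 mg/mL final, read by fluorescence intensity.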

[7] = p53 small molecule agonists, cell-based qHTS assay with rat liver microsomes (AID 1963578)
How it was run: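 Quantitative HTS of the Tox21 10K library: p53RE-bla cells, rat liver microsomes plus NADPH at 0.5 mg/mL final each, 16 h at 37 C, beta-lactamase fluorescence detection.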

[8] = p53 small molecule agonists, cell-based qHTS assay with human liver microsomes: qHTS cell viability counter screen (AID 1963579); note: nearly all actives have a fitted effect of over 45% in size; note: potency is the fitted concentration of half-maximal effect
How it was run: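 Viability of p53RE-bla cells is measured as CellTiter-Glo luminescence following a 16 h, 37 C incubation with compound, liver microsomes from human donors and NADPH.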

[9] = p53 small molecule agonists, cell-based qHTS assay with rat liver microsomes: qHTS cell viability counter screen (AID 1963580); note: nearly all actives have a fitted effect of over 45% in size; note: potency is the fitted concentration of half-maximal effect
How it was run: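 Viability is assessed in parallel with the p53 reporter read: HCT-116 p53RE-bla cells receive compounds plus rat microsomes and NADPH (0.5 mg/mL final apiece), incubate 16 h at 37 C, and then CellTiter-Glo luminescence is recorded.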

[10] = p53 small molecule agonists, cell-based qHTS assay: qHTS cell viability counter screen (AID 1963581); note: nearly all actives have a fitted effect of over 45% in size
How it was run: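 Cells: HCT-116 with p53 response element-driven beta-lactamase. Treatment: 16 h, 37 C, compounds in DMSO. Read: CellTiter-Glo luminescence after 30 min RT.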

[11] = p53 small molecule agonists, cell-based qHTS assay (AID 1963582; active = well fitted activation curve with a large enough effect in the signal ratio in the repeat runs, not every such curve was filed as active; the % refers to the signal ratio; note: potency is the fitted concentration of half-maximal effect)
How it was run: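 Quantitative HTS in p53RE-bla cells: after a 5 h settling period, compounds delivered in DMSO were left on cells for 16 h at 37 C, and reporter induction was measured as fluorescence following 2 h substrate loading.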

[12] = target: 5-hydroxytryptamine receptor 2A (Homo sapiens) (UniProt P28223); experiment: 5-hydroxytryptamine receptor 2A (HTR2A) small molecule antagonists, cell-based qHTS assay (AID 1963586); note: nearly all actives have a fitted effect of over 45% in size; note: potency is the fitted concentration of half-maximal effect
Sequence of 5-hydroxytryptamine receptor 2A (Homo sapiens) (P28223 whole entry, looked up): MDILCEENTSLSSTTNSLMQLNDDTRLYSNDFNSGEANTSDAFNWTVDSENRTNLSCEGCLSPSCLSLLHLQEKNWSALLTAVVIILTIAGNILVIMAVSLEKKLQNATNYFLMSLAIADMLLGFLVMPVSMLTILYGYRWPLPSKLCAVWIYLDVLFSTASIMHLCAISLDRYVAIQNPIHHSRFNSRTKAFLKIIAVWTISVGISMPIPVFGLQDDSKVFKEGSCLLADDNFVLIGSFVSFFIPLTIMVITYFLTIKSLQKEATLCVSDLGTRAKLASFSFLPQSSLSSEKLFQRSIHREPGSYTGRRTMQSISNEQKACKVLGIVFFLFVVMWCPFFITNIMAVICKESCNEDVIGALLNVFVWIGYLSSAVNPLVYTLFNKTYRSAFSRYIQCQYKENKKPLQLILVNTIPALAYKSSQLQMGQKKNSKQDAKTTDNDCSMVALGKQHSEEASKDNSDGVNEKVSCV
How it was run: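 Antagonist-mode intracellular calcium assay: DOI (4 nM) added after 5 min compound pre-incubation at room temperature to dye-loaded HTR2A-CHO cells. Fluorescence followed for 3 min, sampled every second.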

[13] = target: 5-hydroxytryptamine receptor 2A (Homo sapiens) (UniProt P28223); experiment: 5-hydroxytryptamine receptor 2A (HTR2A) small molecule agonists, cell-based qHTS assay (AID 1963587); note: nearly all actives have a fitted effect of over 30% in size; note: potency is the fitted concentration of half-maximal effect
How it was run: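 CHO cells stably expressing human HTR2A, plated 18 h, loaded with calcium dye 1 h at 37 C. Agonist mode: compounds added and intracellular calcium fluorescence recorded kinetically for 2 min at 1 sec intervals.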

[14] = target: Muscarinic acetylcholine receptor M1 (Homo sapiens) (UniProt P11229); experiment: Cholinergic receptor muscarinic 1 (CHRM1) small molecule antagonists, cell-based qHTS assay (AID 1963588); note: nearly all actives have a fitted effect of over 40% in size
Sequence of Muscarinic acetylcholine receptor M1 (Homo sapiens) (P11229 whole entry, looked up): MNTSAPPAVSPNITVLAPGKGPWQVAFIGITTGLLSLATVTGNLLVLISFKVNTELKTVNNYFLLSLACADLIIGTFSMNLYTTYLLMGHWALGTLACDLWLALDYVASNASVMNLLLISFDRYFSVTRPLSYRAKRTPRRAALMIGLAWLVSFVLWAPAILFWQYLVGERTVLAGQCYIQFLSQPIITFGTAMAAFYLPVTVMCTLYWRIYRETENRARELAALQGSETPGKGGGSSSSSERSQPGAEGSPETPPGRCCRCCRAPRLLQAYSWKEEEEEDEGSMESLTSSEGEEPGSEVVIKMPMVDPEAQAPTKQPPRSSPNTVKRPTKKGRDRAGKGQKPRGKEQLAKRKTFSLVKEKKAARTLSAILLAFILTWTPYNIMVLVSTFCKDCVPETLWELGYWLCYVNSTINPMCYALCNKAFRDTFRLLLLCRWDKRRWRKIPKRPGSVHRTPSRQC
How it was run: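 CHRM1-CHO calcium-flux assay, antagonist mode. Cells were seeded 18 h, dye-loaded 1 h at 37 C and given compound for 5 min at RT, then acetylcholine was added at 50nM. FDSS fluorescence was read 3 min; 15 concentrations, three runs.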

[15] = cAMP Responsive Elements (CRE) small molecule agonists, cell-based qHTS assay (AID 1963590)
How it was run: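 Agonist mode qHTS in CRE-bla HEK 293T cells: compounds dosed from DMSO for 3 h at 37 C/5% CO2, followed by LiveBLAzer B/G FRET substrate for 2 h at room temperature.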

[16] = cAMP Responsive Elements (CRE) small molecule antagonists, cell-based qHTS assay (AID 1963591; active = well fitted inhibition curve with a large enough effect in the signal ratio in the repeat runs, not every such curve was filed as active; the % refers to the signal ratio)
How it was run: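 Antagonist mode: test compounds are co-incubated with the adenylyl cyclase activator NKH477 (0.25 uM final) on CRE-bla HEK293T cells for 3 h at 37 °C, followed by LiveBLAzer substrate loading.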

[17] = target: Beta-2 adrenergic receptor (Homo sapiens) (UniProt P07550); experiment: Adrenergic beta2 receptor (ADRB2) small molecule antagonists, cell-based qHTS assay (AID 1963592); note: series mostly up to about 92 µM; nearly all actives have a fitted effect of over 50% in size
Sequence of Beta-2 adrenergic receptor (Homo sapiens) (P07550 whole entry, looked up): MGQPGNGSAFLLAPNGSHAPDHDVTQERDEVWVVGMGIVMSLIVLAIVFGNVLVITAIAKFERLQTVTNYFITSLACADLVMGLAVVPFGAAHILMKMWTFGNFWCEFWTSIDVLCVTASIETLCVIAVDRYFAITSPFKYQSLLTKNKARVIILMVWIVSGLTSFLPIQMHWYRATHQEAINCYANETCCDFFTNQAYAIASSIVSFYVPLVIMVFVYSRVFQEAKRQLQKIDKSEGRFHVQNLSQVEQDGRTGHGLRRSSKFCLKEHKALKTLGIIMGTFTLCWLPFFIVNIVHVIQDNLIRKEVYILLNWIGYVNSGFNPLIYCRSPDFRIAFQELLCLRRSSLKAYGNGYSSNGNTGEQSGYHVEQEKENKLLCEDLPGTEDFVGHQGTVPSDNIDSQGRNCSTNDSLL
How it was run: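 Cells (CHO, stable ADRB2 overexpression) incubated 18-20hr at 37C; compounds added from DMSO; agonist mix (1nM isoproterenol, 100uM IBMX, 25uM Ro-20-1724) added; 0.5hr RT; d2-cAMP and anti-cAMP-cryptate added; 1hr RT; 665/615 nm read.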

[18] = target: Muscarinic acetylcholine receptor M1 (Homo sapiens) (UniProt P11229); experiment: Cholinergic receptor muscarinic 1 (CHRM1) small molecule agonists, cell-based qHTS assay (AID 1963589); note: nearly all actives have a fitted effect of over 35% in size
How it was run: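 Agonist-mode qHTS in CHO cells stably carrying human muscarinic M1. Intracellular calcium is tracked by fluorescence every second after compound transfer; each compound runs at 15 concentrations in three independent runs.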

[19] = target: D(2) dopamine receptor (Homo sapiens) (UniProt P14416); experiment: Dopamine D2 receptor (DRD2) small molecule agonists, cell-based qHTS assay (AID 1963594); note: nearly all actives have a fitted effect of over 35% in size
Sequence of D(2) dopamine receptor (Homo sapiens) (P14416 whole entry, looked up): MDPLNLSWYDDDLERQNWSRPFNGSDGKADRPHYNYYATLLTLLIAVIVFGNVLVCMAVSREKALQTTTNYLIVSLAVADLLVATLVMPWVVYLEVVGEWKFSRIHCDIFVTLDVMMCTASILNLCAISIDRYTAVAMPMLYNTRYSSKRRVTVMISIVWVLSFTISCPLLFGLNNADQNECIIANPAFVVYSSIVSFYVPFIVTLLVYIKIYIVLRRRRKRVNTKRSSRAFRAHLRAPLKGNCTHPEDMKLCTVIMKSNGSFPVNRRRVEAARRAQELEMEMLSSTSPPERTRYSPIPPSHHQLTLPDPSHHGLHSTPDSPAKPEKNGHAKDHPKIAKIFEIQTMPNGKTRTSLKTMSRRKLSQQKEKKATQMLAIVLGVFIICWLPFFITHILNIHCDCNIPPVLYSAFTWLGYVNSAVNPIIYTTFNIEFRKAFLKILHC
How it was run: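 HEK293 cells stably expressing human DRD2, pre-treated with PDE inhibitor Ro20-1724 (0.1 mM final) and compound 10 min at room temperature, then stimulated with NKH477 (200nM […]) for 30 min. cAMP read by HTRF (665/620 nm).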

[20] = target: D(2) dopamine receptor (Homo sapiens) (UniProt P14416); experiment: Dopamine D2 receptor (DRD2) small molecule antagonists, cell-based qHTS assay (AID 1963595; active = well fitted inhibition curve with a large enough effect in the signal ratio in the repeat runs, with a control signal flat; the % refers to the signal ratio; note: potency is the fitted concentration of half-maximal effect)
How it was run: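 Antagonism was scored as restored cAMP in HEK293-DRD2 cells. These cells were stimulated with 200 nM NKH477 and 12 nM quinpirole for 30 min at room temperature, in the presence of 0.1 mM Ro20-1724.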
% is set by controls: 0 for no effect and ±100 for the full control effect.

CN(C)C(=O)Oc1ccc[n+](C)c1
inactive: Potency [1] | Potency [2] | Potency [3] | Potency [4] | Potency [5] | Potency [6] | Potency [7] | Potency [8] | Potency [9] | Potency [10] | Potency [11] | Potency [12] | Potency [13] | Potency [14] | Potency [15] | Potency [16] | Potency [17]

Cc1ccc2ccccc2c1[N+](=O)[O-]
inactive: Potency [1] | Potency [2] | Potency [3] | Potency [4] | Potency [5] | Potency [6] | Potency [7] | Potency [8] | Potency [9] | Potency [10] | Potency [11] | Potency [12] | Potency [13] | Potency [14] | Potency [18] | Potency [16] | Potency [17] | Potency [19] | Potency [20]

O=Nc1ccc(Nc2ccccc2)cc1
active: Potency [1] 27.4 µM | Potency [2] 9.74 µM and 24.3 µM | Potency [9] 40.8 µM | Potency [11] 43.4 µM | Potency [12] 844 nM and 5.3 µM | Potency [13] 0.391 µM | Potency [20] 54.5 µM
inactive and 36.3 µM (active): Potency [8]
inactive: Potency [3] | Potency [4] | Potency [5] | Potency [6] | Potency [7] | Potency [10] | Potency [14] | Potency [18] | Potency [19]

CCCCCCCCCCCC(=O)OCC(C)OC(=O)CCCCC(=O)O (configuration not stated)
inactive: Potency [1] | Potency [2] | Potency [3] | Potency [4] | Potency [5] | Potency [6] | Potency [7] | Potency [8] | Potency [9] | Potency [10] | Potency [11] | Potency [12] | Potency [13] | Potency [14] | Potency [18] | Potency [15] | Potency [19] | Potency [20]

CCCCCCc1ccc(-c2ccc(C#N)cc2)cc1
inactive: Potency [1] | Potency [3] | Potency [4] | Potency [5] | Potency [6] | Potency [7] | Potency [8] | Potency [9] | Potency [10] | Potency [11] | Potency [12] | Potency [13] | Potency [14] | Potency [18] | Potency [16] | Potency [17] | Potency [19] | Potency [20]
active: Potency [2] 13.4 µM

COC(=O)c1ccc2cc(C(=O)OC)ccc2c1
inactive: activity change, negative = cytotoxicity [1] 1.05% [at 19 µM] | activity, positive = activation [2] 20.6% [at 19 µM] | activity change [3] 0.0273% [at 11.8 µM, stronger effect = higher value] | activation [4] 2.25% [at 15.8 µM] | activation [5] 0.0113% [at 11.8 µM] | activation [6] -11.1% [at 13.5 µM] | activation [7] -1.04% [at 13.6 µM] | activity change, negative = cytotoxicity [8] -6.68% [at 13.5 µM] | activity change, negative = cytotoxicity [9] -1.51% [at 13.5 µM] | activity change, negative = cytotoxicity [10] 11% [at 13.5 µM] | activation [11] -2.37% [at 13.5 µM] | activity, negative = inhibition [12] 2.21% [at 12.7 µM] | activation [13] -0.775% [at 15.9 µM] | activity, negative = inhibition [14] -8% [at 12.6 µM] | activation [15] -2.52% [at 19 µM] | activity change, negative = inhibition [16] -4.98% [at 18.9 µM] | activity change, negative = inhibition [17] -9.16% [at 19 µM] | activation [19] -0.16% [at 19 µM] | activity change, negative = inhibition [20] -2.05% [at 18.9 µM]

O=C1OC(=O)c2ccc3c4c(ccc1c24)C(=O)OC3=O
inactive: Potency [1] | Potency [2] | Potency [3] | Potency [4] | Potency [5] | Potency [6] | Potency [7] | Potency [8] | Potency [9] | Potency [10] | Potency [11] | Potency [12] | Potency [13] | Potency [14] | Potency [15] | Potency [16] | Potency [17] | Potency [19]
